Rows were chosen to be rich in hits. Some 7.5% of all compounds tested hit in one or more screens of this group.
FLuc modulator: firefly luciferase modulation, counter-screen for miR-21 project. P08659. purified FLuc, Km substrates, luminescence inhibition. AID 588342. Potency, µM (doses to about 57.5 µM), actives largely listed as inhibitors. hit rate 6.9% among 360,000; also: nearly all actives have a fitted effect of over 55% in size
Target sequence (P08659 whole entry, looked up): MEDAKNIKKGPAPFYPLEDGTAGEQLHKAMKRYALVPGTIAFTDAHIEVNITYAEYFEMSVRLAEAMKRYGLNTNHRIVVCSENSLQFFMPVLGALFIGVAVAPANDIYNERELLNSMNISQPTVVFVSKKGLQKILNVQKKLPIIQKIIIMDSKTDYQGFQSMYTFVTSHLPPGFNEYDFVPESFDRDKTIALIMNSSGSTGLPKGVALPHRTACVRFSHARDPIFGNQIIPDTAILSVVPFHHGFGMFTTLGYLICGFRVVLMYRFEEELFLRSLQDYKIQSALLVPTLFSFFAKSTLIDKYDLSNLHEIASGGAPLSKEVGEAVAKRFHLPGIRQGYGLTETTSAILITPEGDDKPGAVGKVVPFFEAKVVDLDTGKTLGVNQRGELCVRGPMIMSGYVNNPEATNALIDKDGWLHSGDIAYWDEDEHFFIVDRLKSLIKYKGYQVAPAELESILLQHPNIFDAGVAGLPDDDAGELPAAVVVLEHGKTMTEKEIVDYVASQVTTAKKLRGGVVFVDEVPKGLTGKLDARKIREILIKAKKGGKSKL
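Biochemical qHTS of compounds, final roughly 60 µM downward over six points, against 10 nM purified firefly luciferase using Km concentrations of substrates (10 uM D-luciferin, 10 uM ATP) in Tris acetate pH 7.5 buffer; luminescence output.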
Luc counter: blocks Kinase-Glo luciferase, a counter-screen artifact; Potency, µM (doses to about 38.3 µM), usual class: inhibitors; hit rate 0.28% among 200,000; Q27757; Kinase-Glo luciferase, ATP luminescence, 8 min; also: nearly all actives have a fitted effect of over 60% in size
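Compound is pinned into ATP-containing buffer (10 uM ATP, imidazole pH 7.2, 7 mM MgCl2). Kinase-Glo luciferase reagent is then added. Light output is recorded following an 8-min room-temperature incubation.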
SMN2 splice up: increases expression of the SMN2 splice variant; HEK293 SMN2-luciferase splicing reporter, luminescence, 30-36 h; Potency, µM (doses to about 46.1 µM), most hits filed as activators; hit rate 2.8% among 210,000; AID 1458; also: nearly all actives have a fitted effect of over 55% in size
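HEK293 cells carry an SMN2 minigene-luciferase reporter in which exon 7 inclusion puts luciferase in frame. Cells were seeded at 2000 cells/well, attached for 10-12 hours, then exposed to compounds for 30-36 hours at 37C before ONE-Glo luminescence.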
Rab9 promoter act: activates the Rab9 promoter; Huh7 Rab9 promoter-luciferase reporter, luminescence, 24 h; Potency, µM (doses to about 9.22 µM), hits mostly activators; AID 485297; hit rate 2.8% among 320,000; also: nearly all actives have a fitted effect of over 60% in size
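Steps: seed 1500 Huh7 Rab9-luc cells per well, rest 2 h at 37 °C; add compound in DMSO; incubate 24 h; add luciferase reagent, 10 min ambient; read luminescence.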
NPC1 prom act: activators of NPC1 promoter | Huh7 NPC1 promoter luciferase reporter, 24 h | Potency, µM (series often up to 9.22 µM), usual class: activators | hit rate 2.4% among 320,000; also: nearly all actives have a fitted effect of over 60% in size
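Stable NPC1-promoter luciferase Huh7 line; cpd (DMSO) 24 h, 37 °C, 5% CO2; Amplite luciferase reagent 10 min RT; luminescence readout. qHTS format.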
ELG1 genotox: genotoxicity induction in ELG1-luciferase HEK293T cells. HEK293T ELG1-luciferase reporter, luminescence, 16 h. Potency, µM (doses to about 46 µM), actives largely listed as activators. hit rate 1.3% among 330,000; also: nearly all actives have a fitted effect of over 60% in size
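DMSO vehicle served as control against compound-treated ELG1-luciferase HEK293T cells; exposure lasted 16 hr at 37 °C and 5% CO2, followed by ONE-Glo luminescence detection after 30 min.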
Large screens that a line does not name were inactive. Calls follow the shape of the dose curve; as a rule, active = well fitted curve in the direction sought with a large enough effect; inconclusive = small, poorly fitted or top-dose-only effect, or another doubt; inactive = no such curve, though single readings can be large; an effect the other way counts as inactive or inconclusive.

O=C(CSc1nnc(NC(=O)C2CC(=O)N(c3ccc(F)cc3)C2)s1)NC1CCCC1 (centres undefined)	none (no result: Luc counter, SMN2 splice up)
CCOc1ccc(-c2cc(CCCC(=O)NCCc3ccccc3)no2)cc1	FLuc modulator inconclusive, ELG1 genotox inconclusive
CC1(C)c2ccccc2-c2nc3ccccc3cc2C1O (centres undefined)	FLuc modulator 15.1µM (no result: Luc counter, SMN2 splice up)
CC(C)OC(=O)c1c(NC(=O)c2cccs2)sc2c1CCCC2	none
N#C/C(C(=O)c1ccccc1)=C1/CCCCCN1	FLuc modulator 21µM, SMN2 splice up inconclusive, Rab9 promoter act 2.5µM, NPC1 prom act inconclusive, ELG1 genotox inconclusive
COc1ccc(CC(=O)Nc2ccc(-c3cn4ccccc4n3)cc2)cc1	FLuc modulator 3.4µM, SMN2 splice up inconclusive, Rab9 promoter act 3.2µM, NPC1 prom act inconclusive, ELG1 genotox inconclusive
Cc1cc(NC(=O)c2ccc(S(=O)(=O)N(C)C)cc2)no1	none
COC(=O)C1C(=O)c2c([nH]c(C(=O)OC3CCCC3)c2C)CC1C (centres undefined)	FLuc modulator 2.4µM, SMN2 splice up 14µM (no result: Rab9 promoter act, NPC1 prom act, ELG1 genotox)
O=C(Nc1ccc(F)cc1F)c1ccc2c(c1)OCCO2	FLuc modulator 4.78µM, Rab9 promoter act 0.631µM, NPC1 prom act 0.501µM, ELG1 genotox inconclusive (no result: Luc counter, SMN2 splice up)
Nc1[nH]nc2nc(NCc3ccccc3)c3c(c12)CCN(Cc1ccccc1)C3	SMN2 splice up 25µM
CC#CC(=O)N1CCCC(Cc2cccc(OC)c2)(C(=O)OCC)C1 (centres undefined)	FLuc modulator 24µM, Rab9 promoter act inconclusive, NPC1 prom act inconclusive (no result: Luc counter, SMN2 splice up)
CCOC(=O)CNC(=O)CSc1nnc(NC(=O)c2ccccc2Cl)s1	FLuc modulator 11µM, SMN2 splice up inconclusive, Rab9 promoter act inconclusive, ELG1 genotox inconclusive
Cc1ccc(NC(=O)CSc2nc3ccccc3nc2N2CCCC2)cc1	FLuc modulator inconclusive (no result: Luc counter, SMN2 splice up)
N#Cc1ccc(-c2cccnc2)nc1SCC(=O)c1ccccc1	FLuc modulator inconclusive, Rab9 promoter act 3.16µM, NPC1 prom act inconclusive (no result: Luc counter, SMN2 splice up)
CC(=O)N1CCc2cc(S(=O)(=O)CCC(=O)NCCc3ccccc3)ccc21	none (no result: Luc counter, SMN2 splice up)
CSc1ccc(/C=C/C(=O)Nc2ccccc2)cc1	FLuc modulator 0.24µM, Luc counter 13µM, SMN2 splice up 3.2µM, Rab9 promoter act 0.32µM, NPC1 prom act 0.32µM
O=C(/C=C/Nc1ccc(Oc2ccccc2)cc1)c1ccco1	FLuc modulator 0.85µM, Luc counter inconclusive, Rab9 promoter act 0.71µM, NPC1 prom act 0.63µM, ELG1 genotox inconclusive (no result: SMN2 splice up)
O=C(c1ccc(NS(=O)(=O)c2cccc([N+](=O)[O-])c2)cc1)N1CCN(C(=O)c2ccco2)CC1	none (no result: Luc counter, SMN2 splice up)
CCOc1ccc(S(=O)(=O)N2CCN(C(=O)CN3C(=O)NC(C)(C)C3=O)CC2)cc1	none (no result: FLuc modulator, Luc counter, SMN2 splice up)
CC(=O)c1cccc(NC(=O)c2cccc(NC(=O)c3ccco3)c2)c1	none (no result: Luc counter, SMN2 splice up)
COc1ccc(C(=O)Nc2ccc3c(c2)OCCO3)cc1	FLuc modulator 0.849µM, SMN2 splice up 1.78µM, Rab9 promoter act 0.708µM, NPC1 prom act 0.447µM, ELG1 genotox inconclusive
S=c1[nH]nc(CSCCOc2ccc(Cl)cc2Cl)o1	FLuc modulator 21µM (no result: Luc counter, SMN2 splice up)
CCOc1ccc(CNC(=O)CSc2nnc(C)c3c(C)n(-c4ccccc4)nc23)cc1	none (no result: Luc counter, SMN2 splice up, Rab9 promoter act, NPC1 prom act, ELG1 genotox)
COc1cc2c(cc1NC(=O)COc1cc(C)cc(C)c1)oc1ccccc12	none (no result: Luc counter, Rab9 promoter act, NPC1 prom act, ELG1 genotox)
Cc1ccc(N=Nc2c(O)n(CN3CCOCC3)c3ccccc23)cc1	FLuc modulator 2.7µM, SMN2 splice up 22µM, Rab9 promoter act 0.4µM, NPC1 prom act 1.4µM, ELG1 genotox 3.7µM
N#Cc1ccc2c(c1)C[C@]1(c3ccsc3)Oc3c(c(=O)oc4ccc(F)cc34)C2O1	FLuc modulator inconclusive (no result: Luc counter, SMN2 splice up, ELG1 genotox)
COc1cc(OC)cc(C(=O)Nc2nc(CC(=O)NC(C)c3ccccc3)cs2)c1 (centres undefined)	none (no result: Luc counter, SMN2 splice up)
CCOc1ccc(CCNC(=O)c2ccc(C)c(NC3=NC4CS(=O)(=O)CC4S3)c2)cc1 (centres undefined)	FLuc modulator inconclusive (no result: Luc counter, SMN2 splice up)
c1ccc(-c2nnsc2Sc2ccccn2)cc1	FLuc modulator 17µM
Cc1cccc(OCC(=O)N2CCN(C(=O)COc3ccc(Cl)cc3)CC2)c1	none (no result: Luc counter, SMN2 splice up)
O=C(NC1=NCCS1)c1sc2cc(F)ccc2c1Cl	FLuc modulator 2.4µM, SMN2 splice up 7.1µM, Rab9 promoter act 2.2µM, NPC1 prom act 5µM, ELG1 genotox inconclusive
CC(=NC1CC1)C1=C(O)c2ccccc2C1=O	FLuc modulator 16.9µM, Rab9 promoter act inconclusive, ELG1 genotox inconclusive
COC(=O)c1sccc1NC(=O)c1ccc(C(C)C)cc1	FLuc modulator 11µM, Rab9 promoter act 3.5µM (no result: Luc counter, SMN2 splice up)
